Consider 13 molecules from PubChem BioAssay.

A short description of assay [1]: HepG2 liver cancer cell viability effects, profiling panel, resazurin fluorescence, 24 h, PK04 Diversity Set (AID 1172). Further: test concentration not given here. The conditions noted are these: higher = more signal. Background: The colour change of resazurin is a common sign of viable cells or microbes.
Assay [2] in a line: basal S. cerevisiae growth modulation, no modifier, primary screen, OD600, strain BY4716, 24 h, basal condition (AID 1173). The conditions noted are these: OD600, 24 h, higher = more signal, called active from +8 up or from −8 down.
The nature of assay [3]: MM1S myeloma cell viability, profiling panel, resazurin fluorescence, basal, 24 h, PK04 Diversity Set (AID 1174).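 Further: MM1S multiple myeloma cell line; test concentration not given here.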 The following applies: higher = more signal, called active from +8 up or from −8 down.
Assay [4] has as its target Dihydroorotate dehydrogenase (quinone), mitochondrial (Plasmodium falciparum (isolate 3D7)) (UniProt Q08210). The assay is described as follows: PfDHODH enzyme inhibitors, primary screen, biochemical, C-terminal His tag, absorbance 600 nm (AID 1175).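 Further: recombinant parasite enzyme with a five histidine tag at its C terminus; test concentration not given here.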 The following applies: DCIP absorbance 600 nm, higher = more signal, called active from +8 up or from −8 down.
Assay [5] can be described thus: P. aeruginosa biofilm formation inhibitors, primary screen, strain PAO1, LB-PBS medium, absorbance 600 nm (AID 1176). Further: test concentration not given here. The conditions noted are these: P. aeruginosa PAO1 growth/biofilm, A600, 12 h; higher = more signal.
Assay [6] in a line: S. cerevisiae RM11-1a growth modifiers, primary screen, strain RM11-1a, OD600, basal, 24 h (AID 1177).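 Further: cultures grown under basal conditions with no added stressor; test concentration not given here.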 The conditions noted are these: OD600, 24 h, higher = more signal, called active from +8 up or from −8 down.
Assay [7] is described as follows: E. coli acrAB mutant growth effects, primary screen, E. coli filamentation inducers, strain DRC39, OD650, 24 h (AID 1178).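 Further: growth measured as culture turbidity by optical density at 650 nm; test concentration not given here.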 The conditions noted are these: higher = more signal, called active from +8 up or from −8 down.
A short description of assay [8]: E. coli acrAB mutant growth effects, primary screen, E. coli filamentation inducers, strain DRC39, OD650, 48 h (AID 1179).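 Further: screen aims at cell division blockers that make cells filament.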 The following applies: E. coli DRC39 delta-acrAB growth, higher = more signal, called active from +8 up or from −8 down.
A short description of assay [9]: RPMI8226 myeloma cell viability, profiling panel, resazurin fluorescence, basal, 24 h, PK04 Diversity Set (AID 1180).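 Further: RPMI8826 multiple myeloma cell line at 5000 cells per well; test concentration not given here.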 The conditions noted are these: higher = more signal.
Assay [10] addresses E3 ubiquitin-protein ligase XIAP (Homo sapiens) (UniProt P98170). Put plainly: XIAP binders, primary screen, biophysical, small-molecule microarray, fluorescence 635 nm (AID 1181).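 Further: score merges 667 nm emission and signal to noise over triplicate slides.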 The following applies: small-molecule microarray binding, higher = more signal.

Active and inactive are the calls of the source. Unless noted, how the calls were made is not given here.

Sequence of E3 ubiquitin-protein ligase XIAP (Homo sapiens) (P98170 whole entry, looked up): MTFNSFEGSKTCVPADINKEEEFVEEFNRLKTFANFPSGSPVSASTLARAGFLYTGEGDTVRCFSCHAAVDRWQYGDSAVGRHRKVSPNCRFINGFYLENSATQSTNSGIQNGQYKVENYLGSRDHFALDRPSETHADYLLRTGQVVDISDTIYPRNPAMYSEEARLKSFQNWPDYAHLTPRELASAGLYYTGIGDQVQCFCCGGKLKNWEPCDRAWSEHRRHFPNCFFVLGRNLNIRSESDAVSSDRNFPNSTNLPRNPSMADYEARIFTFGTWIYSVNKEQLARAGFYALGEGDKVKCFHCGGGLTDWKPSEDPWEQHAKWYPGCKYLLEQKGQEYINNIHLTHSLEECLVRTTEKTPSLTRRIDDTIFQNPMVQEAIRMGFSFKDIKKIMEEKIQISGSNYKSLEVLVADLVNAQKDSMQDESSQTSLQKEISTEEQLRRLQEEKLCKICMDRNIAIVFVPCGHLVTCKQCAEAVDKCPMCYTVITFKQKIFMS
Sequence of Dihydroorotate dehydrogenase (quinone), mitochondrial (Plasmodium falciparum (isolate 3D7)) (Q08210 whole entry, looked up): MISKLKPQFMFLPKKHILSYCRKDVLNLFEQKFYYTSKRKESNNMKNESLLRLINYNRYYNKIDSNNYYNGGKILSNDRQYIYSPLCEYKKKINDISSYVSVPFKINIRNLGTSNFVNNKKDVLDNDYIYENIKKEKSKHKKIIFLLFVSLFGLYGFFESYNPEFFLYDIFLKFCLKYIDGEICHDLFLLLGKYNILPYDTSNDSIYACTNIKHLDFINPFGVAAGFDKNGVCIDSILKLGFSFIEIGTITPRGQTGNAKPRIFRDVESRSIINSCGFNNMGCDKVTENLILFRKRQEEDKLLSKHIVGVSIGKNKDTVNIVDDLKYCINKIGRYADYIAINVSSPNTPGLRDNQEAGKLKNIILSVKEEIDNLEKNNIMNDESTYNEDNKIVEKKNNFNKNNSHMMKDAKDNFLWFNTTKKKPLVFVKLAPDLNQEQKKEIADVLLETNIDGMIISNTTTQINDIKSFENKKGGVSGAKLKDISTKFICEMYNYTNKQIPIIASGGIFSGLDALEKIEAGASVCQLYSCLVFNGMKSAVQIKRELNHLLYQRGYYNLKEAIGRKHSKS

`COc1ccc(C(O)C2C=CC3C(=O)N(c4ccccc4)C(=O)C3N2Nc2ccc([N+](=O)[O-])cc2)cc1` (stereo not given): the z-score in [1] is -0.724; in assay [2], 0.402 (inactive); in [3], -0.754 (inactive); in [5], 0.837 (inactive); in assay [6] it was 0.613 (inactive); in assay [7], -1.2 (inactive). The z-score in assay [8] is -0.996 (inactive); in assay [9] it was -0.502. The composite z-score was -0.0727 (inactive) in assay [4] and 0.21 in assay [10].
Regarding `Cc1ccc(S[C@]2(C(=O)NCC(F)(F)F)CC(=O)N(Cc3ccccc3)[C@@H]2c2ccc(CO)cc2I)cc1`, the z-score is 0.448 in assay [1]; -3.93 (inactive) in assay [2]; -3.15 (inactive) in assay [3]; 0.848 (inactive) in [5]; -1.55 (inactive) in assay [6]; 0.531 (inactive) in assay [7]. In addition, the z-score is 0.562 (inactive) in assay [8] and -2.27 in assay [9]. The composite z-score is 0.343 (inactive) in [4] and 0.0338 in [10].
`NC(=O)NCC#Cc1ccc2c(c1)[C@]1(C(=O)N2)[C@H](C(=O)O)[C@H]2C(=O)O[C@H](c3ccccc3)[C@H](c3ccccc3)N2[C@@H]1c1ccc(OCCO)cc1`: the z-score in assay [1] is 0.626; in assay [2], 0.0086 (inactive); in assay [3] it was 0.557 (inactive); in [5], 0.545 (inactive); in [6], -0.285 (inactive); in [7] it was -0.0444 (inactive). The figures for the z-score in [8] and in assay [9] were -0.721 (inactive) and 0.547, respectively. For the same molecule, the composite z-score is -0.932 (inactive) in assay [4] and 0.361 in [10].
On to `[N-]=[N+]=Nc1ccccc1[C@H]1OC(c2ccc(OCCCO)cc2)=N[C@@]1(CCS(=O)(=O)c1ccccc1)C(=O)NCCN1CCOCC1`, for which the z-score is 0.3 in [1]; -0.378 (inactive) in assay [2]; 0.131 (inactive) in assay [3]; 0.537 (inactive) in [5]; 0.0557 (inactive) in [6]; -0.259 (inactive) in assay [7]. Besides, the z-score in [8] is -0.264 (inactive); in [9], 0.291. Moreover, the composite z-score in [4] was 0.467 (inactive); in assay [10], 0.177.
As for `C=CCC(OC(C)=O)[C@@H]1[C@@H](N(Cc2ccc(-c3cccc(C(F)(F)F)c3)o2)C(=O)c2ccc(-c3ccccc3)cc2)c2cc(OCCCO)ccc2N1C(=O)c1ccc2ccccc2n1` (stereo not given in full), the z-score in [1] is -0.0845; in assay [2] it was 1.59 (inactive); in assay [3], 0.328 (inactive); in [5], 0.857 (inactive); in assay [6] it was 0.859 (inactive); in assay [7], -0.347 (inactive). Moreover, the z-score in assay [8] was -0.302 (inactive); in assay [9] it was -0.556. Also, the figures for the composite z-score in assay [4] and in [10] were -0.32 (inactive) and -0.152, respectively.
For the molecule `CCOC(=O)C1=CC[C@@H](c2cccc(Cl)c2)N(S(=O)(=O)c2ccc(C)cc2)C1`, the z-score is -0.36 in assay [1]; 0.255 (inactive) in assay [2]; -0.347 (inactive) in assay [3]; -0.405 (inactive) in assay [5]; -0.188 (inactive) in assay [6]; 0.242 (inactive) in [7]. Also, the z-score in assay [8] is 1.2 (inactive); in assay [9], -0.277. Besides, the composite z-score in assay [4] was -1.54 (inactive); in [10] it was -0.149.
With `CCOC(=O)C[C@H]1[C@H](OC(=O)c2ccccc2-c2ccccc2)[C@@H](NC(=O)C2CCCCC2)c2cc(OCCCO)ccc2N1C(=O)Cc1ccc(OC)cc1`, the z-score was -0.18 in assay [1]; 0.0422 (inactive) in [2]; -0.257 (inactive) in assay [3]; 0.0238 (inactive) in assay [5]; -0.508 (inactive) in assay [6]; -0.506 (inactive) in assay [7]. Further, the z-score was -0.657 (inactive) in [8] and -0.466 in [9]. The composite z-score is 0.0563 (inactive) in assay [4] and -0.159 in [10].
As for `O=C1NC(=O)C2C1C=CC(C(O)CCc1ccccc1)N2Nc1ccc(Cl)cc1Cl` (stereo not given), the z-score in assay [1] is -1.24; in assay [2] it was -3.34 (inactive); in [3], -1.59 (inactive); in assay [5], 0.667 (inactive); in assay [6], -0.385 (inactive); in assay [7], -0.172 (inactive). In addition, the z-score in assay [8] is -0.611 (inactive); in assay [9] it was -1.77. Further, the composite z-score in assay [4] is -0.596 (inactive); in assay [10], 0.178.
In the case of `CN1C(=O)C2C=CC(C(O)c3ccccn3)N(N(c3ccccc3)c3ccccc3)C2C1=O` (stereo not given), the z-score in assay [1] was -1.15; in assay [2], 0.527 (inactive); in assay [3], -0.555 (inactive); in assay [5], 1.01 (inactive); in assay [6], 0.429 (inactive); in [7], -0.155 (inactive). The z-score was -0.38 (inactive) in [8] and -0.368 in assay [9]. Further, the results for the composite z-score in [4] and in assay [10] were 0.464 (inactive) and 0.304, respectively.
In the case of `O=C1OCCC=C[C@H]2OC34C=CCN(Cn5nnc6ccccc65)C(=O)[C@H]3N(CCCCCCO)C(=O)[C@@H]4C12` (stereo not given in full), the z-score is -0.677 in assay [1]; 0.506 (inactive) in [2]; -2.51 (inactive) in assay [3]; 0.205 (inactive) in assay [5]; 0.587 (inactive) in assay [6]; 0.603 (inactive) in assay [7]. Moreover, the z-score in assay [8] was 0.703 (inactive); in assay [9] it was -0.288. The composite z-score in [4] is -0.272 (inactive); in assay [10] it was -0.302.
Turning to `O=C(NCC(F)(F)F)[C@@H]1c2ccccc2C(=O)N(Cc2cc(F)cc(C(F)(F)F)c2)[C@H]1c1ccc(CO)cc1`, the z-score in [1] was -0.16; in [2], -0.359 (inactive); in [3] it was 0.0875 (inactive); in [5] it was 0.221 (inactive); in assay [6], 0.933 (inactive); in [7] it was 0.647 (inactive). Moreover, the z-score in assay [8] was -0.0858 (inactive); in [9] it was 0.867. Moreover, the values for the composite z-score in assay [4] and in [10] were 0.94 (inactive) and -0.126, respectively.
For the molecule `CC(C)(C)N1CC=CC23O[C@@H]4C=CCOC(=O)[C@@H]4[C@H]2C(=O)N(CCCCCCO)[C@@H]3C1=O` (stereo not given in full), the z-score in [1] is -0.303; in [2] it was -0.093 (inactive); in assay [3], 0.448 (inactive); in assay [5] it was -0.608 (inactive); in [6] it was -0.957 (inactive); in assay [7], 0.226 (inactive). Besides, the values for the z-score in assay [8] and in [9] were 0.254 (inactive) and 0.29, respectively. The composite z-score is -0.817 (inactive) in assay [4] and 0.0385 in assay [10].
As for `C#CCN([C@@H](Cc1ccc(O)cc1)C(=O)OC)[C@@H](/C=C/C1CC1)[C@H](O)Cc1ccccc1`, the z-score was -1.12 in [1]; -2.71 (inactive) in assay [2]; -0.758 (inactive) in [3]; -0.672 (inactive) in assay [5]; -0.136 (inactive) in [6]; -0.933 (inactive) in assay [7]. For the same molecule, the z-score in assay [8] is -0.737 (inactive); in assay [9], -0.61. Further, the composite z-score was -0.228 (inactive) in assay [4] and 0.798 in assay [10].
